# Source: PubChem BioAssay
# Dicer inh = inhibitors of Dicer pre-microRNA processing, primary screen, biochemical, cat-ELCCA, chemiluminescence; Endoribonuclease Dicer (Homo sapiens), Q9UPY3; z-score at 25 µM; cat-ELCCA pre-miR-21 Dicer processing; stronger effect = higher value; 47,000 tested, 6% active; in the data active = z-score above about 3, passing the limit was not always enough;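 also: plate controls were vehicle for no effect and no enzyme for full effect; higher signal means more uncleaved substrate so more Dicer inhibition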
# Starred values were filed as active, the others as inactive. This is one part of a sample in which hits are shown more often than they occur.
SMILES,Dicer inh
CC(=O)OC[C@H]1O[C@@H](n2cnc3c(N)ncnc32)[C@@H]2OC(C)(C)O[C@@H]21,0.05
Cc1cc2oc(=O)sc2cc1NS(=O)(=O)c1cccc2cccnc12,-3.6
CCOC(=O)c1c(CN(C)C)n(C)c2cc(Br)c(O)c(CN(C)C)c12,1.9
CCOC(=O)c1cc2cc(Cl)ccc2oc1=O,-0.85
N/C(=N\OC(=O)c1csnc1-c1c(Cl)cccc1Cl)c1c(Cl)cccc1Cl,0.8
COC(=O)c1csc(S(=O)(=O)N=S(C)(=O)c2cccs2)c1OC (configuration not stated),0.07
C=CCNC(=O)C(=O)NCCc1c[nH]c2ccccc12,3.7*
CN(C)/C=C(\C#N)c1cccc(C(F)(F)F)c1,-0.58
O=C(O)c1c(N2CCCCC2)ccc([N+](=O)[O-])c1N1CCCCC1,-0.06
Cc1ccc(-c2noc(COc3ccc(Cl)cc3)n2)cc1,6.9
O=C(Nc1ccccc1)Nc1cc(-c2ccccc2)[nH]n1,-1.6
CCOC(=O)C1=NOC2C(=O)N(c3ccc(F)cc3)C(=O)C12 (configuration not stated),1.3
NNC(=O)c1ccc([N+](=O)[O-])cc1Cl,-0.83
Cc1cc(C)n2c(SC3CCCCC3NS(=O)(=O)c3ccccc3)nnc2n1 (configuration not stated),0
Cc1ccccc1Cn1c(SC(C)C(=O)O)nc2c1c(=O)n(C)c(=O)n2C (configuration not stated),0.7
Brc1ccc(-c2csc(Nc3ccncc3)n2)cc1,32
COc1ccccc1N1CCN(C(=O)C2CCCCC2)CC1,-0.28
Cc1cc(C)n(-c2ncnc3sc(C)c(-c4ccccc4)c23)n1,-4.9
O=C(NC(=S)NCCc1ccccn1)c1ccccc1,3.1*
N#Cc1c(NC(=O)C(=O)c2c[nH]c3ccccc23)sc2c1CCCC2,4.6*
COCCCNC(=S)Nc1c(C)cccc1C,-1.4
N#C/C(=N\Nc1ccc(Cl)cc1)C(=O)C1CC1,2.5
Cc1ccccc1CN1C(=O)C(O)(CC(=O)c2ccco2)c2cc(Cl)ccc21 (configuration not stated),2.3
CCOC(=O)C(C(=O)OCC)c1c([N+](=O)[O-])c(=O)n(C)c2ccccc12,-1.6
Cc1nc(N)nc(C(F)(F)F)c1Br,1.4
SMILES,Dicer inh
Cc1ccccc1-c1nc2cc(NCc3cccs3)ccc2o1,8.2*
Cc1nn2c3ccccc3n(CCN3CCCCC3)c2nc1=O,3.1*
CCOc1cc(C2Nc3ccccc3NC3=C2C(=O)CC(c2ccccc2)C3)ccc1O (configuration not stated),3
Cc1ccc(-n2cccc2)c(NC(=S)NC(=O)c2ccccc2)c1,-1.4
O=C(Oc1ccc2occ([N+](=O)[O-])c2c1)c1ccc(C(F)(F)F)cc1,4.7*
CCCC(=O)c1ccc(NC(C)=O)cc1O,0.35
Fc1cccc(CN2CCN(Cc3ccco3)CC2)c1,3.5*
O=C(O)CCC1=NN2C=Nc3sc4c(c3C2NC1=O)CCCC4 (configuration not stated),3.3*
O=C(O)CSCC(=O)Nc1cnccn1,-0.7
Cc1c(S(=O)(=O)Nc2ccccc2C(=O)NCC2CC2)sc2ccc(Cl)cc12,-0.69
CCCOc1nc2c(c(=O)n(C)c(=O)n2C)n1C(C)c1ccccc1 (configuration not stated),3.5*
CC1(C)C2CC[C@](C)(C2)C1NS(=O)(=O)c1ccc(F)cc1 (some centres not stated),-3.4
Cc1ccn2cc(-c3cccc(S(=O)(=O)N(C)C)c3)nc2c1,0.25
Cc1nc2sccn2c1-c1csc(Nc2ccc(Br)cc2)n1,4.2*
CC(C)c1ccc(Nc2cc(=O)[nH]n2C)cc1,-1.8
Cc1ccc(CN2C(=O)C(O)(c3c(C)[nH]c4ccccc34)c3ccccc32)cc1 (configuration not stated),1.4
CCc1ccc(C(=O)CC2(O)C(=O)Nc3ccccc32)cc1 (configuration not stated),-0.1
CCOCCOC(=O)C1=C(C)NC2=C(C(=O)CC(c3cccs3)C2)C1c1cccc(O)c1 (configuration not stated),3.4*
CC1=CC(C)(C)Nc2ccc(OC(=O)c3ccccc3)cc21,2.1
CC1=C(C#N)C(c2cccc(F)c2)C2=C(CCCC2=O)N1 (configuration not stated),4.7*
N#Cc1cc2c(N)c(C(=O)Nc3ccccc3Oc3ccccc3)sc2nc1N,1.4
CC(=O)c1cc(Cl)cc(Cl)c1OC(=O)c1cccc(C(F)(F)F)c1,-0.62
COc1ccc(S(=O)(=O)Nc2nnc(C(C)C)s2)cc1,0.14
COc1ccc(Br)c(C(=O)/C(C#N)=C/c2cccs2)c1,0.78
COCCCNC(=S)Nc1ccc(F)cc1,-0.92
SMILES,Dicer inh
O=C(NC1CCCC1)C1c2ccccc2Oc2ccccc21,4.3*
S=C(NNc1ccccc1)c1ccccc1,5.2*
CC1=N/C(=C/c2ccc(C)c(C)c2)C(=O)O1,-0.91
FC(F)(F)c1cccc(N2CCN(c3nc(-c4ccc(Cl)cc4)cs3)CC2)c1,-3.2
CCOC(=O)c1cnc(C(F)(F)F)nc1Nc1ccccc1Cl,-1.2
CN(C)c1ccc(C2Nc3cccc4cccc(c34)N2)cc1,0.05
CSc1nc(C)nc(N/C=C(\C#N)C(=O)C2CC2)n1,0.04
Cc1ccccc1CSc1nc2c(c(=O)n(C)c(=O)n2C)n1C,5.2*
CCOC(=O)C1=C(C)NC2=C(C(=O)CC(c3ccc(OC)cc3)C2)C1c1ccc(O)c(OC)c1 (configuration not stated),-0.1
O=c1c(-c2ccccc2Cl)c(C(F)(F)F)oc2c(CN3CCCC3)c(O)ccc12,0.46
COC(=O)COc1c(C(=O)OC)sc2ccccc12,0.21
CCc1c(O)c2c(=O)n(C)c(=O)n(C)c2n(C)c1=O,-1.3
O=C(Oc1nnc(SCCS(=O)(=O)c2ccc(F)cc2)n1C1CC1)c1cccs1,5.5
COC(=O)c1cn(CCOc2ccc(F)cc2)c2ccccc12,2.2
COc1ccc(C2CC(C(F)(F)F)n3ncc(C(N)=O)c3N2)cc1 (configuration not stated),0.95
CN1CCN(C(c2ccccc2)c2ccccc2)CC1,0.13
O=c1c2cnn(-c3ccccc3)c2nnn1/N=C/c1ccc(OCc2ccccc2)cc1,-1.1
O=C(CCc1ccncc1)NNC(=O)N1Cc2ccccc2Oc2ccc(Cl)cc21,3.1*
CC1=C(OS(=O)(=O)c2cc(C)c(Cl)cc2Cl)C(=O)CC1,-0.67
O=C1C(=O)N(Cc2cccnc2)C(c2ccc(Br)cc2)/C1=C(\O)c1ccc(F)cc1 (configuration not stated),1.3
Cc1cccnc1Nc1nc(-c2ccccn2)cs1,-3.3
O=C1c2cc([N+](=O)[O-])ccc2-c2c1cc([N+](=O)[O-])cc2C(=O)N1CCCCC1,-0.39
